Hit rate of the full screen: of about 300,000 compounds, about 1,200 (0.4%) were called active. Cut-off read from the data, not from the text of the source: active = activity change below about -75% (passing the limit was not always enough); inconclusive = no clear call, values can overlap the other calls. What follows is part of a selection rich in actives, with near analogues and random picks from the rest.

The nature of this assay: Vibrio harveyi AI-2 quorum sensing modulators, primary screen, JMH597 strain, luminescence/OD600 ratio (AID 2094).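 Note: luminescence divided by OD600 gain over 9 h not by final OD600 alone.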 Particulars: Vibrio harveyi JMH597 AI-2 luminescence/OD600 ratio, 9 h; at 7.5 µM; stronger effect = lower value; 0 = neutral-control median; strain lacks LuxN and CqsS sensors.
For the molecule `CCN(C(=O)COC(=O)C1CCN(S(=O)(=O)c2ccc(C)c(C)c2)CC1)C1CCS(=O)(=O)C1` (centres undefined), the activity change is -3.07% (inactive).
Turning to `COc1ccc(C(=O)NCc2nnc(SCC(=O)NC3=NCCS3)n2C)cc1`, the activity change is -5.32% (inactive).
As for `O=c1c2ccccc2c(-c2ccc(Br)cc2)nn1Cc1ccccc1`, the activity change is 41.9% (inactive).
The result for `O=C(Nc1nnc(C2COc3ccccc3O2)o1)c1ccc(F)cc1` (centres undefined) reads -225% (active); that for `CC(=O)c1ccc2c(c1)OCCOCCOc1ccc(C(C)=O)cc1OCCOCCO2`, 17.9% (inactive); that for `CC(=O)Nc1ccc(NS(=O)(=O)c2ccc3c(c2)NC(=O)CC(=O)N3)cc1`, 6.21% (inactive).
Consider `Cc1csc(OCC(=O)Nc2ccc(C)c(C)c2)n1`, for which the activity change is 15.5% (inactive).
The result for `O=C(NC1CCN(C(=S)Nc2ccc(Cl)cc2)CC1)C1CCCCC1` reads 16.7% (inactive); that for `CCCCCCC12CCC(C(=O)O)(CC1)CC2`, 24.4% (inactive); that for `O=C(CC1NCCNC1=O)Nc1cc(Cl)cc(Cl)c1` (centres undefined), 4.37% (inactive).
The result for `O=C(NC(=O)N1CCSCC1)c1c(Cl)cccc1Cl` reads 19.3% (inactive); that for `CCOc1ccc(-n2c(SCC(=O)Nc3ccc(OC)cc3)nc3sc4c(c3c2=O)CCN(C)C4)cc1`, 20.9% (inactive).
Consider `O=C(Nc1ccccc1Cl)/C(Cl)=C(\Cl)S(=O)c1ccccc1` (centres undefined), for which the activity change was -84.8% (active).
For `N/C(=N\OC(=O)CCc1ccccc1)c1cccnc1`, the activity change was -85.7% (active).
Then `Cc1cc(C)cc(NC(=O)COC(=O)c2cc(C)oc2C)c1`, with -17% (inactive); and `CCN(CC(=O)Nc1cccc(S(=O)(=O)N2CCCCC2)c1)Cc1ccccc1`, with 24.8% (inactive).
Regarding `CCc1ccc(C(=O)CSc2nnc(C)c(=O)[nH]2)cc1`, the activity change is 17.8% (inactive).
The result for `CCN(CC(=O)NCc1cccs1)C(=O)c1cccc(S(=O)(=O)Nc2ccccc2OC)c1` reads 5.29% (inactive); that for `Cc1ccc(NS(=O)(=O)c2cc3c(cc2C)NC(=O)CO3)cc1`, 20.3% (inactive).
The result for `O=C(NNC(=S)Nc1ccc(F)cc1)[C@H]1C[C@@H]1c1ccccc1` reads -11.8% (inactive).
Then `COC(=O)/C=C\C(=O)Nc1cccc([N+](=O)[O-])c1`, with -88.2% (active); and `Cc1ccsc1C(=O)OCC(=O)c1cc(C)n(CC2CCCO2)c1C` (centres undefined), with 22.3% (inactive).
For the molecule `Oc1c(Br)cc(/C=N/NC(=S)NCC2CCCO2)cc1Br` (centres undefined), the activity change is 46.7% (inactive).
The result for `O=C(Nc1ccc(F)c(Cl)c1)C1CCN(S(=O)(=O)c2cccnc2)CC1` reads -93.8% (active).
For `CCc1nnc(NS(=O)(=O)c2ccc(NC(=O)c3cccc(OC(F)(F)C(F)F)c3)cc2)s1`, the activity change is 24.2% (inactive).
The result for `O=C(/C=C/Sc1ncn[nH]1)c1ccc(Cl)cc1` reads -91.7% (active); that for `Cc1c(CC(=O)N2CCN(C(=O)C3COc4ccccc4O3)CC2)c(=O)oc2c(O)c(O)ccc12` (centres undefined), 10.9% (inactive); that for `CC(C)(C)OC(=O)CNC(=O)c1[nH]cnc1C(=O)N[C@@H](Cc1ccccc1)C(=O)OCc1ccccc1`, 20.9% (inactive).
Consider `CC(=O)NC(CC(=O)Nc1cccc(S(=O)(=O)N2CCCC2)c1)c1ccccc1` (centres undefined), for which the activity change is 3.39% (inactive).
As for `CCC(NC(=O)c1cc(COc2ccc(F)c(F)c2)on1)c1ccncc1` (centres undefined), the activity change was 14% (inactive).
Then `Cc1ccc(Oc2cnn(-c3ccccc3)c(=O)c2Br)cc1`, with -95.8% (active); and `O=C(NCc1cccs1)C1CCN(S(=O)(=O)c2ccc(Cl)cc2)CC1`, with 14.4% (inactive); and `COc1ccccc1/C=C/C=N/n1c(-c2ccc(Cl)cc2Cl)n[nH]c1=S`, with -0.967% (inactive).
Regarding `COc1cc(C(=O)OCC(=O)NC(C)CCc2ccccc2)cc(OC)c1OC` (centres undefined), the activity change is 17.1% (inactive).
The result for `CCN1C(=NCCc2cccnc2)N[C@@H](c2ccccc2)C(C(=O)OC)=C1C` reads 8.09% (inactive); that for `O=C(NC(=S)Nc1ccccc1C(=O)O)c1ccc(-c2ccc(Br)cc2)o1`, 9.83% (inactive); that for `O=C(c1cc(-c2ccc(O)cc2)on1)N1CCOCC1`, 2.48% (inactive).
The result for `O=S(=O)(Nc1ccccn1)c1cccc(S(=O)(=O)c2ccc(Cl)cc2)c1` reads 3.88% (inactive).
Regarding `CN(C)c1ccc(/C=C/C(=O)c2ccc(C(C)(C)C)cc2)cc1[N+](=O)[O-]`, the activity change is 19.9% (inactive).
With `CCOc1ccc(S(=O)(=O)Nc2ccncc2)c(C)c1C`, the activity change was 21.3% (inactive).
Then `Cc1cccc(N2CCN(S(=O)(=O)c3ccc(-c4cc(C)no4)s3)CC2C)c1` (centres undefined), with 7.14% (inactive).
Consider `Cc1cccnc1CC(C)NC(=O)c1cc(COc2cncc(Cl)c2)on1` (centres undefined), for which the activity change was 10.5% (inactive).
Then `COc1cc(C(=O)NCc2ccncc2)cc(Br)c1OCc1ccccc1`, with 36.8% (inactive); and `Cc1ccc(-c2cc(C(=O)N3CCc4ccccc4C3)no2)cc1`, with 4.44% (inactive); and `COc1cc(C(=S)NCc2ccccc2)cc(Br)c1O`, with -79.9% (active).
Then `COc1ccc(C)cc1N(CC(=O)NC(C)c1ccccc1)S(C)(=O)=O` (centres undefined), with 17.3% (inactive); and `Cc1ccc(-c2noc(CN3CCN(Cc4ccccc4)CC3)n2)cc1`, with -10.7% (inactive).
Then `CCCc1ccc(OCC(=O)NNC(=S)NC(=O)c2ccco2)cc1`, with -5.63% (inactive).
With `CC(=O)N(CC(O)CO)c1c(I)c(C(=O)NCC(O)CO)c(I)c(C(=O)NCC(O)CO)c1I` (centres undefined), the activity change was 14.8% (inactive).
The result for `CSCCC(NC(=O)COc1ccccc1)C(=O)OCC(=O)c1cc2ccccc2o1` (centres undefined) reads 8.03% (inactive); that for `C=CCNC(=S)N/N=C/c1ccc(OCc2ccccc2)cc1`, 16.4% (inactive); that for `CCOC(=O)c1nn(-c2cccc(C)c2)cc1C(=O)c1ccccc1`, -88.4% (active).
In the case of `CCOC(=O)c1sc(NC(=O)c2sc(C)nc2C)nc1C`, the activity change is 1.24% (inactive).
Turning to `COc1ccc(NC(=O)[C@H](NC(=O)[C@@H]2Cc3ccccc3CN2)c2ccccc2)cc1`, the activity change is 13.8% (inactive).
The result for `O=C(/C=C/c1ccc(Cl)c([N+](=O)[O-])c1)c1ccc(O)cc1` reads -37.5% (inactive); that for `Cc1cc(C(=O)OCC(=O)Nc2ccc(F)c(F)c2)c(C)o1`, -93.5% (active).
Then `CCCOCC(O)CC(CC)C(=O)NNC(=S)Nc1ccccc1` (centres undefined), with 0.623% (inactive).
Regarding `COc1ccc(C(=O)NNC(=S)NC(=O)c2ccccc2[N+](=O)[O-])cc1`, the activity change was 34.4% (inactive).
`Cc1ccccc1C(=O)Nc1ccc(N2CCCCCC2)cc1`: the activity change was -80.7% (active).
Then `CC(C)(C)c1cc(C(=O)N/N=C/c2ccc([N+](=O)[O-])s2)n[nH]1`, with 16.7% (inactive); and `O=C(NCc1cccc(CNC(=O)Nc2cccc(O)c2)c1)Nc1cccc(O)c1`, with 3.61% (inactive).
For the molecule `CN(C)S(=O)(=O)c1ccc(N/C=C(\[N+](=O)[O-])S(=O)(=O)c2ccccc2)cc1`, the activity change is 28.7% (inactive).
On to `CCOC(=O)c1cn(Cc2cccc(C)c2)nn1`, for which the activity change was 13.8% (inactive).
Then `Cc1cccc(-c2noc(-c3ccc(F)cc3)n2)c1`, with 2.4% (inactive); and `Cc1ccsc1C(=O)OCC(=O)c1cc2ccccc2o1`, with -88.1% (active); and `NC(=O)CN1CCCC1c1ccc2c(c1)OCCO2` (centres undefined), with 22.1% (inactive).
The result for `O=C(Cc1ccc(F)cc1)N/N=C/c1ccc2c(c1)OCO2` reads 14.4% (inactive); that for `N#CCSc1nc(-c2ccccc2)nc2ccc(F)cc12`, 12.5% (inactive).
Then `COc1ccc(Cc2nc3ccc(C(=O)N4CCC(N(C)C)C4)cc3o2)cc1` (centres undefined), with -2.62% (inactive).
For `COC(=O)c1ccc(SCc2ccccc2)nc1`, the activity change was -80.3% (active).
As to `O=C(O)CCc1cccnc1`, the activity change was 7.07% (inactive).
Then `CCOc1ccc(NC(=O)CC(Cc2ccc(Cl)cc2)C(=O)O)cc1` (centres undefined), with -20.6% (inactive); and `COc1ccccc1C(=O)N1C(CC(=O)Nc2ccccc2C)C(=O)NC2CCCCC21` (centres undefined), with 6.5% (inactive); and `Cc1cc(C)nc(N/N=C/c2ccc([N+](=O)[O-])o2)n1`, with -83.7% (active).
The result for `O=C1COc2ccc(S(=O)(=O)Nc3ccc(OC(F)(F)F)cc3)cc2N1` reads -94.2% (active); that for `O=C(N/N=C/c1ccc([N+](=O)[O-])o1)c1cn(-c2ccccc2)nc1-c1ccc(F)cc1`, 7.69% (inactive).
In the case of `CCOC(=O)c1cc(C(C)C)sc1NC(=O)COC(=O)c1nccnc1N`, the activity change was 29.5% (inactive).
The result for `Cc1ccc(CCCOC(=O)C[N+]2(C)CCCCC2)cc1` reads 20.1% (inactive); that for `Cc1nn(CC(=O)Nc2ccc3c(c2)nc(CN2CCCCC2)n3C)c(=O)c2ccccc12`, 18.4% (inactive); that for `Cc1ccc(OCc2cc(C(=O)N(C)CCc3ccccc3)no2)cc1C`, 36% (inactive).
Then `O=C(Nc1ccc(Oc2ccccc2)cc1)c1ccco1`, with -96.6% (active); and `CCCc1ccc(OCCNC(=O)c2ccccc2Br)cc1`, with 28.5% (inactive); and `Cc1ccccc1C(=O)NC(=S)Nc1ccc(N2CCN(C(=O)c3ccccc3)CC2)cc1`, with 13.3% (inactive).
The result for `O=C(Cn1cnc2ccccc2c1=O)Nc1cccc(S(=O)(=O)N2CCCCC2)c1` reads -81.4% (active); that for `O=C(Cc1ccc2c(c1)CCCC2)Nc1ccccc1Cl`, -3.68% (inactive); that for `O=c1c2sccc2nc(SCc2cc(=O)n3ccccc3n2)n1-c1ccc(Br)cc1`, 19.6% (inactive).
With `O=C(c1cc(-c2cccc(O)c2)on1)N1CCc2ccccc2C1`, the activity change is -84.1% (active).
The result for `Nc1c(C(=O)Nc2ccc3c(c2)OCCO3)nnn1Cc1ccccc1` reads 9.93% (inactive); that for `OC(CN=c1sc2ccccc2n1CC(O)COc1ccccc1)COc1ccccc1` (centres undefined), 4.84% (inactive).
Then `CC1COc2ccccc2N1C(=O)c1ccc(F)cc1` (centres undefined), with 25.4% (inactive).
Then `CSCCC(NC(=O)c1ccco1)C(=O)Nc1cc(C)ccn1` (centres undefined), with 30% (inactive); and `CCSc1nsc(NC(=O)Nc2ccccc2OC)n1`, with 11.5% (inactive).
Consider `O=C1CCCc2nn(-c3ccccc3)nc21`, for which the activity change is 8.67% (inactive).
Regarding `Cc1cc(C)nc(S/C=C/C(=O)c2ccccc2)n1`, the activity change was 4.08% (inactive).

Values taken from PubChem BioAssay AID2094 (Broad Institute, 2009).
